Screens deposited in PubChem by several laboratories.
Sampled rows, rich in hits. Any-hit rate of the full collection: about 3.1%.
MEKK3 PB1 HTS = modulators (inhibitors or enhancers) of MEK5 binding to human MEKK3 PB1 domain; Q99759; bead-based flow cytometry, Alexa488-MEK5 binding to MEKK3; actives lie on both sides; 0 = blocked by unlabeled MEK5, 100 = vehicle; binding response (% of control), % at 10 µM; 290,000 compounds, 1.4% hits; AID 1529;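 active means binding response more than 3 SD above or below the average of its plate-row segment, actives on both sides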;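 further: Alexa488 bead fluorescence after subtracting the streptavidin-only scavenger bead signal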
MEKK2 mut-MEK5 = signal of MEK5 binding to mutant human MEKK2 PB1 domain. bead flow cytometry, Alexa488-MEK5 binding to MEKK2 mutant. percent response, % at 10 µM. 290,000 compounds, 0.35% hits; in the data active means percent response above about 24%, passing the limit was not always enough
UBC13 inh = inhibitors of human UBC13 polyubiquitin chain formation | 330,000 compounds, 0.47% hits | TR-FRET | P61088 | AID 485273 | inhibition, % at 20 µM; in the data active means inhibition above about 45%, passing the limit was not always enough
MEKK2 WT-MEK5 = raises or lowers MEK5 binding to wildtype human MEKK2 PB1 domain. Q9Y2U5. bead flow cytometry, Alexa488-MEK5 binding to MEKK2 WT; actives lie on both sides. binding response (% of control), % at 10 µM. 290,000 compounds, 1.1% hits. AID 1531; in the data active means binding response below about 67% or above about 130%
ATG4B inh = ATG4B (human) cysteine protease inhibition | ATG4B cleavage of LC3-PLA2, NBD-HPC fluorescence, 1 h | inhibition, % at 8.33 µM | 340,000 compounds, 0.51% hits | AID 504462; in the data active means inhibition above about 40%
PREPL inhibitor = human PREPL enzyme inhibition; inhibition, % at 5.96 µM; recombinant PREPL, fluorescence polarization activity-based probe; Q4J6C6; 320,000 compounds, 0.68% hits; in the data active means inhibition above about 43%;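 further: 0% = enzyme with DMSO and 100% = wells lacking enzyme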
Target sequence (Q4J6C6 whole entry, looked up): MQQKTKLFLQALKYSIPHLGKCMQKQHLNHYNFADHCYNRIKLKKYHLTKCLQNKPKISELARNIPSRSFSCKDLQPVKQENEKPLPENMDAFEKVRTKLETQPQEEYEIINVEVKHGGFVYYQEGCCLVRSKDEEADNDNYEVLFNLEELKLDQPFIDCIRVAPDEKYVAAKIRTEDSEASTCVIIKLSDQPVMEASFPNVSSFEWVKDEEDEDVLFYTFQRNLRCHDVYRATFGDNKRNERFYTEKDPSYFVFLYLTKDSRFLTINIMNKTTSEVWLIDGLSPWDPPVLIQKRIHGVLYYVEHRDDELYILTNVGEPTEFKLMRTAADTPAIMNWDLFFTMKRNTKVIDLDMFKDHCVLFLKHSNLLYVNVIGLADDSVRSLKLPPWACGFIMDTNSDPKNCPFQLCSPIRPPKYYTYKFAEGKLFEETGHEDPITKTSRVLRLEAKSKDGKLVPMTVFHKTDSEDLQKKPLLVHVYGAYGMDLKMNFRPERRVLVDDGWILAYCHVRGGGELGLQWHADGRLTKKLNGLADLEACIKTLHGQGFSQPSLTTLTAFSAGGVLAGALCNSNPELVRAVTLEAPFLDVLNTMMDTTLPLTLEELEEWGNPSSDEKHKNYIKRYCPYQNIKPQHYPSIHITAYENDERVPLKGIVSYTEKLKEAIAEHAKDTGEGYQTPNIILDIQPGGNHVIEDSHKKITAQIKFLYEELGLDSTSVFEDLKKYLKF
MEKK2wt confirm = raises or lowers MEK5 binding to wildtype human MEKK2, retest | shares compounds with MEKK3 PB1 HTS | bead flow cytometry, Alexa488-MEK5 binding to MEKK2 WT; actives lie on both sides | binding response (% of control), % at 10 µM | 5,900 compounds, 2.4% hits; in the data active means binding response below about 16% or above about 210%; inactive means in between
MEKK2mut-MEK5 = signal of MEK5 binding to mutant human MEKK2, retest; shares compounds with MEKK3 PB1 HTS; bead flow cytometry, Alexa488-MEK5 binding to MEKK2 mutant; percent response, % at 10 µM; 5,900 compounds, 2% hits; AID 1893; in the data active means percent response mostly above about 71%, no sharp cut-off; inactive means mostly below about 38%;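 further: higher means compound restores mutant binding toward wildtype level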
MEKK3-MEK5 inh = confirmation of inhibitors of MEK5 binding to human MEKK3 | 5,900 compounds, 1.8% hits | shares compounds with MEKK3 PB1 HTS | bead flow cytometry, Alexa488-MEK5 binding to MEKK3; stronger effect = lower value | binding response (% of control), % at 10 µM;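 active means binding response below 72% of control, or above a set upper limit, though filed actives all read lower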;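 further: 100% = DMSO only wells and 0% = binding blocked by excess unlabeled MEK5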
The depositor's hits bear a star; / = no result given; [ ] = dose if it differs, or a comment.

SMILES	MEKK3 PB1 HTS	MEKK2 mut-MEK5	UBC13 inh	MEKK2 WT-MEK5	ATG4B inh	PREPL inhibitor	MEKK2wt confirm	MEKK2mut-MEK5	MEKK3-MEK5 inh
O=C1Nc2ccc([N+](=O)[O-])cc2OC1CCN1CCCC1 (stereo unspecified)	141*	5	-5	114	-2	-2	101	1	101
O=C(c1ccoc1)N1CCC(CO)(CCc2ccccc2)CC1	81	-9	19	82	-11	7	/	/	/
CCOC(=O)c1c(C)n(C)c2ccc(OC(=O)c3ccc([N+](=O)[O-])cc3)cc12	138*	-1	-7	103	-8	22	102	3	103
Fc1ccc(NC(=S)Nc2ccc3nccnc3c2)cc1	130*	1	-16	118	2	12	101	-5	101
CCN(CC)CCCNC(=O)c1cc2c(-c3cccc(OC)c3)nn(C)c2s1	101	13	33	120	-7	-5	/	/	/
N#Cc1nc(-c2ccco2)oc1N1CCN(c2ccccc2)CC1	104	3	2	102	3	39	/	/	/
Cc1nc2ccccn2c(=O)c1CCN1CCC(C(=O)c2ccc(F)cc2)CC1	88	4	-5	95	-3	27	/	/	/
Oc1ccc2ccc3[nH]cnc3c2c1	39*[inhibitor]	5	4	45*[inhibitor]	-4	17	95	-3	99
O=c1cc(NS(=O)(=O)c2ccccc2)nc(SCc2ccc(Cl)cc2)[nH]1	129*	1	/	105	-16	-9	98	-9	99
CN(N)C(=S)NCc1ccccc1	123*	5	-5	116	-2	7	102	-2	97
CC(C)c1ccc(NC(=O)C2CCCCC2C(=O)O)cc1 (stereo unspecified)	/	/	7	/	1	-6	/	/	/
O=C(CSc1nccn1-c1cccc(Cl)c1)NO	100	0	4	99	2	10	/	/	/
O=C(CSc1ccc2nnc(-c3ccc(Cl)cc3)n2n1)N1CCCc2ccccc21	112	-1	27	97	-6	-6	/	/	/
Cc1ccc(N(C)C(=O)C2CCCN2S(=O)(=O)c2ccc3c(c2)n(C)c(=O)c(=O)n3C)cc1 (stereo unspecified)	57*[inhibitor]	-17	15	71	1	2	101	4	103
Cc1cccc(NC(=S)NCc2ccc3c(c2)cc(C)n3C)c1C	78*[inhibitor]	5	10	66*[inhibitor]	39	22	104	1	103
CCOc1cc(CNCCCN2CCOCC2)cc(Br)c1OCC(=O)Nc1cccc(C(F)(F)F)c1	103	31*	35	162*	-3	10	175	46	110
CN(C)CCNC(=O)C(=O)c1c(-c2ccccc2)cc2ccccn12	103	-3	-1	99	5	-27	/	/	/
O=C(N1CCCCC1)N1CCC(c2nc3ccccc3[nH]2)CC1	1.0*[inhibitor]	-3	18	2.0*[inhibitor]	-2	-8	105	8	106
CN(C)CCCNc1ccc(-c2cc(Nc3cccc(Cl)c3)ncn2)cn1	93	15	42	159*	3	35	137	14	106
Cc1cc(N/N=C/c2ccc(O)cc2)nc(NS(=O)(=O)c2ccccc2)n1	94	-17	6	94	-3	6	/	/	/
COc1cc2c3nnc(-c4ccc(F)cc4)c-3cn(Cc3cccc(C)c3)c2cc1OC	104	48*	79*	167*	-16	-42	197	61	108
Cc1ccc(-c2nc(C(=O)NCCCN(C)C)cc3c2[nH]c2ccccc23)cc1	103	21	23	146*	-3	-1	156	42	109
Cc1ccc(N=Nc2cc(C)ccc2O)c(C)c1	5.0*[inhibitor]	-42	-16	8.0*[inhibitor]	2	/	105	-5	101
CCOc1ccc(C2CC(c3ccccc3)Nc3nc(N)nn32)cc1 (stereo unspecified)	95	-4	-3	94	-5	18	/	/	/
O=C(COc1ccc(Cl)cc1Cl)OCC(=O)N1CCCc2ccccc21	97	5	6	82	15	-17	/	/	/
SMILES	MEKK3 PB1 HTS	MEKK2 mut-MEK5	UBC13 inh	MEKK2 WT-MEK5	ATG4B inh	PREPL inhibitor	MEKK2wt confirm	MEKK2mut-MEK5	MEKK3-MEK5 inh
Nc1nc(NCc2ccco2)nc(Nc2cccc(F)c2)c1[N+](=O)[O-]	98	-7	-11	99	-12	-1	/	/	/
O=C(NCCS(=O)(=O)N1CCN(c2cccc(Cl)c2)CC1)c1cc(=O)c2ccccc2o1	102	4	-1	101	-2	-11	/	/	/
c1ccc(Oc2cccc(Oc3ccccc3)n2)cc1	/	/	-6	/	7	20	/	/	/
CCOc1cc(C2C(C#N)=C(N)OC(C)=C2C(C)=O)cc(Br)c1O (stereo unspecified)	99	-2	-1	99	-10	9	/	/	/
CCN(CC)c1ccc(NC(=O)c2cccnc2)cc1	110	13	-14	134*	-6	0	96	-4	99
O=C(CSc1ccc2nnc(-c3cccnc3)n2n1)Nc1ccccc1C(F)(F)F	99	4	5	103	-5	0	/	/	/
Cc1ccc(S(=O)(=O)NC(=O)c2cc(C)n(C3CC3)c2C)cc1	96	-6	15	91	2	2	/	/	/
O=C1C(Nc2ccccc2)=C(NS(=O)(=O)c2ccccc2)C(=O)c2ccccc21	139*	0	-39	106	26	6	96	-7	92
Oc1ccc(-c2sc(Nc3ccccc3)n[n+]2-c2ccc(F)cc2)cc1	100	9	-2	102	-3	0	/	/	/
Cc1ccc(-c2nn(-c3ccccc3)cc2CNCc2ccccc2)cc1	111	36	26	193*	21	-40	173	34	104
Cc1ccc(C(C)(C)NC(=O)C2CCC(=O)N(Cc3ccccc3F)C2)cc1 (stereo unspecified)	99	6	1	105	13	-7	/	/	/
Cc1ccc(C(=O)C2(C)C3c4cc(Br)ccc4OC(=O)C32C(=O)c2ccco2)cc1 (stereo unspecified)	24*[inhibitor]	-42	-1	39*[inhibitor]	1	-12	96	-6	96
CCN(CC)C(=O)CC(c1ccc(OC)cc1)c1c(OC)cc(OC)c2ccc(=O)oc12 (stereo unspecified)	117	4	8	145*	-10	10	102	2	100
